Some test systems named below: NCI-H23 lung; NCI-H226 lung; NCI-H322M lung; HOP-62 NSCLC; NCI-H460 lung; HOP-92 NSCLC; NCI-H522 lung; A549/ATCC NSCLC; 786-0 renal; COLO 205 colon; DU-145 prostate; K-562 leukemia; MALME-3M melanoma; MDA-MB-231 breast; RXF 393 renal; SF-268 CNS; SF-295 CNS; SF-539 CNS; UACC-257 melanoma; M14 melanoma.
Experiment in all cases: NCI-60 one-dose screen, 48 h (100 = growth as untreated, 0 = no growth, -100 = all killed)
Holding throughout (details): 10 µM unless noted

The panel holds about 83,000 compounds, 20% with a hit somewhere; the sample as a whole holds those more often.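 Assay: single dose, 48 h. Readout: percent growth (0 = no net growth; negative = cell death). Active: <10.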 A number with no mark means an inactive call. Activity calls are given as the source filed them.

Turning to `COc1cccc(/C=C2\Oc3cc(OCCCN4CCCC4)ccc3C2=O)c1`, the growth in the experiment with NCI-H23 lung was 88%; in the experiment on NCI-H226 lung it was 95.4%; with NCI-H322M lung, 88.2%; with HOP-62 NSCLC, 98.1%; in the experiment on NCI-H460 lung, 78.4%; with HOP-92 NSCLC, 74.1%. The growth with NCI-H522 lung is 92.2%; with A549/ATCC NSCLC, 91%; with 786-0 renal, 74.4%; in the experiment with COLO 205 colon, 86.7%; in the experiment with DU-145 prostate, 94.7%; in the experiment with K-562 leukemia it was -35.5% (active). Further, the growth in the experiment with MALME-3M melanoma is 98.9%; in the experiment with MDA-MB-231 breast, 76.7%; with RXF 393 renal it was 81%; in the experiment with SF-268 CNS it was 88.3%; in the experiment with SF-295 CNS it was 91.1%; in the experiment on SF-539 CNS, 76.1%. Moreover, the growth in the experiment with UACC-257 melanoma was 102%; in the experiment with M14 melanoma, 65.9%.

As for `CN1C(=O)N(C)C2C1NN=c1s/c(=C\c3cccnc3)c(=O)n12` (stereo not given), the growth in the experiment on NCI-H23 lung is 86%; with NCI-H226 lung, 89.3%; in the experiment on NCI-H322M lung it was 89.1%; in the experiment with HOP-62 NSCLC it was 82.1%; in the experiment on NCI-H460 lung, 83.8%; in the experiment with HOP-92 NSCLC, 78.9%. Further, the growth in the experiment with NCI-H522 lung was 72.2%; in the experiment on A549/ATCC NSCLC it was 84%; in the experiment with 786-0 renal, 96.5%; with COLO 205 colon, 87%; with DU-145 prostate, 95.5%; in the experiment on K-562 leukemia, 27.7%. For the same compound, the growth is 71.4% in the experiment with MALME-3M melanoma; 69.1% in the experiment on MDA-MB-231 breast; 92.4% in the experiment on RXF 393 renal; 84.8% with SF-268 CNS; 81.7% in the experiment with SF-295 CNS; 91% with SF-539 CNS. Further, the growth in the experiment with UACC-257 melanoma is 85.2%; with M14 melanoma, 61.1%.

Take `CCC(=O)Oc1ccc(/C(=C(/C)Cc2cccc(OC)c2)c2ccc(OCCN(C)C)cc2)cc1`: the growth in the experiment on NCI-H23 lung is 94.2%; with NCI-H226 lung it was 111%; in the experiment on NCI-H322M lung, 94.5%; in the experiment with HOP-62 NSCLC, 108%; in the experiment on NCI-H460 lung, 90.1%; in the experiment with HOP-92 NSCLC, 67.2%. The growth in the experiment with NCI-H522 lung is 87.6%; in the experiment with A549/ATCC NSCLC, 97.7%; in the experiment with 786-0 renal, 79.7%; in the experiment on COLO 205 colon it was 102%; in the experiment on DU-145 prostate it was 93.3%; in the experiment on K-562 leukemia it was -26.5% (active). For the same compound, the growth with MALME-3M melanoma is 100%; in the experiment on MDA-MB-231 breast it was 88.2%; in the experiment on RXF 393 renal it was 88.6%; with SF-268 CNS, 86.3%; in the experiment with SF-295 CNS, 99.2%; in the experiment on SF-539 CNS, 90.3%. Besides, the growth is 118% in the experiment with UACC-257 melanoma and 31.8% in the experiment with M14 melanoma.

For `Cc1nc2cncc(C#Cc3cncc(C(=O)Nc4ccc(CN5CCN(C)CC5)c(C(F)(F)F)c4)c3)c2nc1C`, the growth in the experiment on NCI-H23 lung is 7.45% (active); with NCI-H226 lung it was -28.7% (active); with NCI-H322M lung, 8.94% (active); in the experiment with HOP-62 NSCLC, -17.4% (active); in the experiment with NCI-H460 lung it was 13.9%; in the experiment with HOP-92 NSCLC, -40.5% (active). Moreover, the growth was 10.2% in the experiment on NCI-H522 lung; 31% with A549/ATCC NSCLC; 29.6% in the experiment with 786-0 renal; -12.3% (active) in the experiment with COLO 205 colon; 17.5% in the experiment with DU-145 prostate; 7.52% (active) in the experiment on K-562 leukemia. Besides, the growth is -38.8% (active) with MALME-3M melanoma; -49.4% (active) in the experiment on MDA-MB-231 breast; -26.2% (active) with RXF 393 renal; 16.1% in the experiment on SF-268 CNS; 20.5% with SF-295 CNS; -41.9% (active) in the experiment on SF-539 CNS. For the same compound, the growth is 14% in the experiment on UACC-257 melanoma and -24.8% (active) with M14 melanoma.

Consider `O=C(Oc1ccccc1[N+](=O)[O-])C1CCCN1C(=O)OCc1ccccc1` (stereo not given), for which the growth is 95.1% in the experiment on NCI-H23 lung; 99.8% in the experiment on NCI-H226 lung; 121% with NCI-H322M lung; 111% in the experiment on HOP-62 NSCLC; 116% in the experiment with NCI-H460 lung; 86.3% in the experiment with HOP-92 NSCLC. The growth with NCI-H522 lung was 101%; with A549/ATCC NSCLC, 98.5%; in the experiment on 786-0 renal it was 98.6%; with COLO 205 colon, 115%; with DU-145 prostate, 111%; with K-562 leukemia it was 94.6%. Further, the growth in the experiment on MALME-3M melanoma is 112%; with MDA-MB-231 breast it was 103%; in the experiment with RXF 393 renal it was 96%; with SF-268 CNS, 108%; in the experiment with SF-295 CNS, 117%; with SF-539 CNS, 97.2%. Further, the figures for the growth with UACC-257 melanoma and in the experiment with M14 melanoma were 94.2% and 93%, respectively.

Consider `Cc1cc(N/N=C/c2nc(-c3ccccc3)oc2C)c2cc(Cl)ccc2n1`, for which the growth with NCI-H23 lung is -19.6% (active); in the experiment with NCI-H226 lung, 81.4%; in the experiment with NCI-H322M lung, -54.8% (active); with HOP-62 NSCLC it was 10.5%; in the experiment with NCI-H460 lung, -78.3% (active); with HOP-92 NSCLC it was -61.9% (active). For the same compound, the growth in the experiment on NCI-H522 lung is -59.4% (active); in the experiment on A549/ATCC NSCLC, -76.8% (active); in the experiment with 786-0 renal, -83.1% (active); in the experiment with COLO 205 colon, -71.9% (active); with DU-145 prostate, -31.3% (active); in the experiment on K-562 leukemia it was -29.3% (active). Besides, the growth with MALME-3M melanoma is -88.9% (active); in the experiment with MDA-MB-231 breast, -95.1% (active); in the experiment on RXF 393 renal it was -88.3% (active); in the experiment on SF-268 CNS, -60.3% (active); with SF-295 CNS, -85% (active); in the experiment on SF-539 CNS, 8.72% (active). Further, the growth in the experiment with UACC-257 melanoma was 106%; in the experiment on M14 melanoma, -87.4% (active).

Take `CCN(CC)c1ccc(N=O)cc1`: the growth with NCI-H23 lung is 81.7%; with NCI-H226 lung it was 101%; with NCI-H322M lung, 87.7%; in the experiment with HOP-62 NSCLC, 91.8%; in the experiment with NCI-H460 lung it was 58.9%; in the experiment on HOP-92 NSCLC it was 51.9%. Further, the growth in the experiment with NCI-H522 lung is -80.9% (active); in the experiment with A549/ATCC NSCLC, 59.7%; with 786-0 renal, 91.8%; with COLO 205 colon, 13.9%; in the experiment on DU-145 prostate, 80.9%; in the experiment with K-562 leukemia, 23.5%. The growth in the experiment on MALME-3M melanoma was 71.1%; with MDA-MB-231 breast it was 47.4%; in the experiment with RXF 393 renal, 72.5%; in the experiment with SF-268 CNS, 59.1%; in the experiment with SF-295 CNS, 92.7%; in the experiment with SF-539 CNS, 77.2%. Further, the growth was 33.2% with UACC-257 melanoma and 75.3% in the experiment with M14 melanoma.

The values are drawn from PubChem BioAssay (NCI).
